Drawing on ChEMBL document CHEMBL4513146, “CO-ADD screening of Karazin Kharkiv National University (Ukraine) compounds”, this text covers Inhibition for nine compounds.

Usually Inhibition stands for the change of the read-out against control, counted positive when it falls.

Measured potencies and affinities stand elsewhere.

The assay relates to Candida albicans. Conditions: Concentration 32 ug.mL-1; ASSAY_TEST Inhibition of Fungal Growth; detection method Absorption (OD530).
Turning to `COc1ccc(-c2cc3c4nnc(SCC(=O)NCc5ccccc5Cl)n4ccn3n2)cc1`, the Inhibition stood at 1.79%.

`CCOC(=O)c1ccc(NC(=O)Cn2nc3ccc(C(=O)Nc4cccc(C)c4)cn3c2=O)cc1`: the Inhibition is 1.34%.

Turning to `Cc1ccc(NC(=O)Cn2nc3ccc(SC(C)(C)C)nn3c2=O)cc1Cl`, the Inhibition is listed as 1.72%.

As for `Cc1c(Cl)cccc1-n1ccn2c(=O)n(Cc3ccc(Cl)cc3)nc2c1=O`, the Inhibition came out at 1.02%.

Regarding `Cc1cc2nn(CC(=O)Nc3ccc4c(c3)OCCO4)c(=O)n2c(Nc2ccccc2C)n1`, the Inhibition amounted to 7.15%.

Take `Cc1cc(C)cc(Oc2nc3ccccc3n3c(=O)n(CC(=O)Nc4ccc5c(c4)OCO5)nc23)c1`: the Inhibition is 46.24%.

On to `CCc1nnc2c(S(=O)(=O)N(Cc3cc(F)cc(F)c3)c3cccc(F)c3)cccn12`, for which the Inhibition was 4.8%.

On to `CCOC(=O)C1CCCN(C(=O)Cn2nc3n(CC(C)C)c(=O)c4sccc4n3c2=O)C1` (centres undefined), for which the Inhibition is recorded as -1.48%.

Regarding `Cc1ccc(NC(=O)Cn2nc3c(Oc4ccccc4)nccn3c2=O)c(Br)c1`, the Inhibition is recorded as 0.27%.
